Assay results taken from PubChem BioAssay.
Activity calls are given as the source filed them.

How the values were obtained:
Albumin (Bos taurus) = Albumin (Bos taurus) (UniProt P02769); assay: bovine serum albumin binders on microarray, profiling panel, artefact control for SMM control protein annotation, biochemical, small-molecule microarray, Alexa647 label, 635/667 nm fluorescence (AID 1118); conditions: BSA-A647 binding, fluorescence 635 nm, higher = more signal;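 further: score merges 667 nm emission intensity and signal-to-noise per printed compound spot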
[1] = small-molecule microarray binders of probe aXIP, primary screen, biochemical, NeuroSMM set, 635/667 nm fluorescence (AID 1119); conditions: higher = more signal, called active from +8 up or from −8 down;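 further: probe is the protein aXip251-270 applied at 1 µg/mL to compound-printed slides; binding of probe to printed compounds measured as 667 nm fluorescence plus signal to noise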
[2] = small-molecule binders of probe aNOTCH3, primary screen, biochemical, small-molecule microarray, 635/667 nm fluorescence (AID 1120); conditions: higher = more signal;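 further: probe is a biotin-tagged antibody raised against NOTCH3 rather than NOTCH3 protein; score merges spot fluorescence near 667 nm with spot signal to noise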
[3] = small-molecule binders of probe aNOTCH2, primary screen, biochemical, small-molecule microarray, 635/667 nm fluorescence (AID 1121); conditions: higher = more signal;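 further: score merges feature fluorescence read at 667 nm with its signal to noise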
[4] = molecular target: Carbonic anhydrase 2 (Homo sapiens) (UniProt P00918); assay: CAII small-molecule binders, profiling panel, biochemical, small-molecule microarray, Alexa647-labelled CAII (AID 1122); conditions: CAII-A647 binding fluorescence, higher = more signal
[5] = COS7 lysate on small-molecule microarray, probe aHis, 635 nm (AID 1123); conditions: COS7 cell lysate, fluorescence, higher = more signal;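 further: z-score combines 667nm fluorescence intensity with signal-to-noise per printed compound spot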
[6] = compound binding in COS7 lysate, probe aLAP1, primary screen, cell lysate, small-molecule microarray (AID 1124); conditions: probe aLAP1, fluorescence, higher = more signal;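 further: lysate comes from COS7 cells expressing LAP1 and is applied at 0.3 µg/mL; score merges spot fluorescence near 667 nm with signal-to-noise over triplicate slides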
Sam68 (KHDRBS1) = assay: Sam68 small-molecule binders, primary screen, biochemical, small-molecule microarray, 635 nm fluorescence (AID 1125); conditions: small-molecule microarray binding, higher = more signal;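 further: score merges 667 nm channel intensity with signal to noise over triplicate slides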
[7] = test system: Chordin-like protein 2 (CHRDL2); assay: CHRDL2 small-molecule binders, primary screen, biochemical, small-molecule microarray, 635 nm fluorescence (AID 1126); conditions: small-molecule microarray binding, fluorescence 635 nm; higher = more signal;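 further: printed compound slides probed with Chrdl2 protein at 4 µg/mL for 1 h at 4 C; score merges 667 nm emission intensity with signal to noise over three replicate slides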
[8] = molecular target: Concanavalin-A (Canavalia ensiformis) (UniProt P02866); assay: ConA small-molecule binders, primary screen, artefact control for SMM control protein annotation, biochemical, small-molecule microarray, Alexa647 label, 635 nm (AID 1127); conditions: ConA-A647 binding fluorescence, higher = more signal;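 further: z combines 667 nm emission intensity with signal-to-noise across three replicate slides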
[9] = anti-His antibody binders, primary screen, artefact control for SMM control protein annotation, biochemical, small-molecule microarray, 635 nm fluorescence (AID 1128); conditions: anti-His Alexa647 antibody binding, higher = more signal;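 further: score merges feature fluorescence with signal-to-noise for each printed compound spot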
[10] = test system: Human papillomavirus type 1a E7 protein (residues 1-88); assay: HPV1a E7 small-molecule binders, primary screen, biochemical, small-molecule microarray, residues 1-88, 635 nm (AID 1129); conditions: small-molecule microarray binding, fluorescence 635 nm; higher = more signal
[11] = molecular target: Focal adhesion kinase 1 (Homo sapiens) (UniProt Q05397); assay: small-molecule microarray binders of FAK, primary screen, biochemical, 635/667 nm fluorescence, BSA, DTT (AID 1130); conditions: PTK2 binding, 635 nm fluorescence, higher = more signal;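 further: composite of spot emission at 667 nm and signal to noise over triplicate slides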
[12] = test system: Fibrinogen (Alexa647-labelled); assay: fibrinogen binders on compound microarrays, profiling panel, artefact control for SMM control-protein annotation, biochemical, small-molecule microarray, 635/667 nm fluorescence (AID 1131); conditions: fibrinogen-A647 binding fluorescence, higher = more signal;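 further: z-score merges 667 nm fluorescence with per-spot signal-to-noise over triplicate slides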
[13] = molecular target: Follistatin (Homo sapiens) (UniProt P19883); assay: follistatin binders on small-molecule microarrays, primary screen, biochemical, small-molecule microarray, 635/667 nm fluorescence (AID 1132); conditions: FST binding, 635 nm fluorescence, higher = more signal
[14] = molecular target: Fibroblast growth factor 2 (Homo sapiens) (UniProt P09038); assay: FGF2 binders on small-molecule microarrays, primary screen, biochemical, small-molecule microarray, 635/667 nm fluorescence (AID 1133); conditions: small-molecule microarray binding, FGF2, fluorescence 635/667; higher = more signal
[15] = mitochondrial membrane potential change in A549 cells, profiling panel, cell-based, JC-1 fluorescence, basal, 24 h, 100 nL (AID 1138); conditions: higher = more signal;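 further: A549 lung adenocarcinoma cells under basal conditions with no added stimulus; test concentration not given here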
Lefty1 = Lefty1 binders on small-molecule microarrays, primary screen, biochemical, small-molecule microarray, 635/667 nm fluorescence (AID 1139); conditions: small-molecule microarray binding, fluorescence 635/667; higher = more signal
[16] = test system: wheat germ agglutinin (Triticum aestivum), Alexa647-labelled; assay: wheat germ agglutinin binders on compound microarrays, profiling panel, artefact control for SMM control-protein annotation, biochemical, small-molecule microarray, 635/667 nm fluorescence (AID 1140); conditions: WGA-A647 binding, 635 nm fluorescence, higher = more signal;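 further: score merges 667 nm feature emission with signal to noise over triplicate slides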
[17] = molecular target: Luciferin 4-monooxygenase (Photinus pyralis) (UniProt P08659); assay: firefly luciferase enzyme inhibitors, primary screen, biochemical, luminescence, purified enzyme, 2006 set (AID 1141); conditions: SteadyGlo luminescence, 30 min, higher = more signal, called active from +8 up or from −8 down;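 further: cell-free assay with purified firefly luciferase at 100 ng per well in PBS; test concentration not given here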
Luciferin 4-monooxygenase (Photinus pyralis), sequence (P08659 whole entry, looked up): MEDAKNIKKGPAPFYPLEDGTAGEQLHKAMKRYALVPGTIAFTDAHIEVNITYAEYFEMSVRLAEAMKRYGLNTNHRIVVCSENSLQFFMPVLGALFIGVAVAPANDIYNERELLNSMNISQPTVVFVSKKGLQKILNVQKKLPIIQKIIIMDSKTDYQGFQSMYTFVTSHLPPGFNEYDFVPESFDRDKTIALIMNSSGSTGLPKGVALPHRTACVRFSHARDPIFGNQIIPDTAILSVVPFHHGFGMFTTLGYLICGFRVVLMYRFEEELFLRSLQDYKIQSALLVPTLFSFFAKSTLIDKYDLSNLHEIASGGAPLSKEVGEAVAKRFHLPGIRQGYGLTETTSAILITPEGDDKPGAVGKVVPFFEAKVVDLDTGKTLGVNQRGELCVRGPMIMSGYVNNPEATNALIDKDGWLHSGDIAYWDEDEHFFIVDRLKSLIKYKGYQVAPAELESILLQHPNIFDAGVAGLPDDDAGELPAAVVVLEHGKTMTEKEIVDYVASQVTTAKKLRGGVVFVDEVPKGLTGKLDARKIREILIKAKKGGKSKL

Concanavalin-A (Canavalia ensiformis), sequence (P02866 whole entry, looked up): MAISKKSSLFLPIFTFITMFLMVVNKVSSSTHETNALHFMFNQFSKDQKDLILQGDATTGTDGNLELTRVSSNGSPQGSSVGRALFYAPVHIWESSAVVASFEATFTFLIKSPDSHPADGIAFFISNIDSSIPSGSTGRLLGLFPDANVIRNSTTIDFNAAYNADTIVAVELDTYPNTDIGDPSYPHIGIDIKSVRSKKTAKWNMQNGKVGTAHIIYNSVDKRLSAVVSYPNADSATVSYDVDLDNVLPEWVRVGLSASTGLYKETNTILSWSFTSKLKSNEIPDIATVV
Focal adhesion kinase 1 (Homo sapiens), sequence (Q05397 whole entry, looked up): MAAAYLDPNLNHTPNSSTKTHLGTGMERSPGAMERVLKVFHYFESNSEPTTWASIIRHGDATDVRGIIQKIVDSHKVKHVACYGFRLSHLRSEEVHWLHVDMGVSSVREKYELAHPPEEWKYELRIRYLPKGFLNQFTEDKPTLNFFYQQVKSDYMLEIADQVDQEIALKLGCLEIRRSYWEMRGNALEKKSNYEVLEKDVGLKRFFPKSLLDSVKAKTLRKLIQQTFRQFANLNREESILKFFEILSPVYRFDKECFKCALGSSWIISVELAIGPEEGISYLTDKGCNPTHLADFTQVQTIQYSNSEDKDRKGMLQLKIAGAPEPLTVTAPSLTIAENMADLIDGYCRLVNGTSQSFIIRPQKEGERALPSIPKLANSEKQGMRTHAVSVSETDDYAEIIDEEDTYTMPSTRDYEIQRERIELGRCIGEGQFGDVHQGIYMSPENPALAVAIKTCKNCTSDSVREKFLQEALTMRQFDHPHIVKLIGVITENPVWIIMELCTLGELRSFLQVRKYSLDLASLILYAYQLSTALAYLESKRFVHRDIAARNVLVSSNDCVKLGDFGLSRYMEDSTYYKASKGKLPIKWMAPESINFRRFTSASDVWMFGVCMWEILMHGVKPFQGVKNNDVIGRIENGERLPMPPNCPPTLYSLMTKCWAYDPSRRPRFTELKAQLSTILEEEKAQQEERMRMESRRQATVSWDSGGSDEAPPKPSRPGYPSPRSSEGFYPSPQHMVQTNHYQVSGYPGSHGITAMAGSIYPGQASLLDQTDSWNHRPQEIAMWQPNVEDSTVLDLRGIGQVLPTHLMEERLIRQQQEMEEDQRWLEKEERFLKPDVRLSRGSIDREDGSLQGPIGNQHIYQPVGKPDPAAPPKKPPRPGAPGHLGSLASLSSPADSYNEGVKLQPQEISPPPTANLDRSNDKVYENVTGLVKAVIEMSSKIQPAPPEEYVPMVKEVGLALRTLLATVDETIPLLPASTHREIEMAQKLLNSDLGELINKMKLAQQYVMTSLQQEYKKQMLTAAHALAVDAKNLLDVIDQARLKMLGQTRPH
Fibroblast growth factor 2 (Homo sapiens), sequence (P09038 whole entry, looked up): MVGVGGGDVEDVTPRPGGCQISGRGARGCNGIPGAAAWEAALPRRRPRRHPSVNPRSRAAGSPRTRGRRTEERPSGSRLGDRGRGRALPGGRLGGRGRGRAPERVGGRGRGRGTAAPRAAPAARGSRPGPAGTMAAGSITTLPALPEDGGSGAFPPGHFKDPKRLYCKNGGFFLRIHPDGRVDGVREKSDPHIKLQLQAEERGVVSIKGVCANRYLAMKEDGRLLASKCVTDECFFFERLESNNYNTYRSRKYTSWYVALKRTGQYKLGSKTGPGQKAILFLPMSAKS
Follistatin (Homo sapiens), sequence (P19883 whole entry, looked up): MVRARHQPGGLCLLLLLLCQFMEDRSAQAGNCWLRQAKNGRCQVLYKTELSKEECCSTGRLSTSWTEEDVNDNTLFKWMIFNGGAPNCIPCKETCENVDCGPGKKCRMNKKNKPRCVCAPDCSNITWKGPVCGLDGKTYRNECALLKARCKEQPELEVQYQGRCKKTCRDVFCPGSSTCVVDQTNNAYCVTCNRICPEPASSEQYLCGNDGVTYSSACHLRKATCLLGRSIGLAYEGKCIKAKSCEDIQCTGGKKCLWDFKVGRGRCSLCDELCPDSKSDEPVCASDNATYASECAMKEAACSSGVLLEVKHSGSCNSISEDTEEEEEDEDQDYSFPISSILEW
Albumin (Bos taurus), sequence (P02769 whole entry, looked up): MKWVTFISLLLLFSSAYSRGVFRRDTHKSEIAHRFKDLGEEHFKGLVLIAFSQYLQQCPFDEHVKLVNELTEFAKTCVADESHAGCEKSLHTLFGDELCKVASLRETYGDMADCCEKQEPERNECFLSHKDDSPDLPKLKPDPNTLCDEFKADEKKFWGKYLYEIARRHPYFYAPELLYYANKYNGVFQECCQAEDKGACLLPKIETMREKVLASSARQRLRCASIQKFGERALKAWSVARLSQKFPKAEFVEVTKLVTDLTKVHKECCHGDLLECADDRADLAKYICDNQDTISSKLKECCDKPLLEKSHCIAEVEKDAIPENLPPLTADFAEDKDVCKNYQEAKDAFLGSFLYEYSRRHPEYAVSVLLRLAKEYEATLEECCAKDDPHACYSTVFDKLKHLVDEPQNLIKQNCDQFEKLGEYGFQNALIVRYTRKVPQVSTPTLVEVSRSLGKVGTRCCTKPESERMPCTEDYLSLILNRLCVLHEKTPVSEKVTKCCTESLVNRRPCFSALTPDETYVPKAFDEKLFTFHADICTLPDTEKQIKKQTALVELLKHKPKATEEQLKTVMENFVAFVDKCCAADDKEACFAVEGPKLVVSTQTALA

| SMILES | composite z-score (Albumin (Bos taurus)) | composite Z-score [1] | composite z-score [2] | composite z-score [3] | composite z-score [4] | composite z-score [5] | composite z-score [6] | composite z-score (Sam68 (KHDRBS1)) | composite z-score [7] | composite z-score [8] | composite z-score [9] | composite z-score [10] | composite z-score [11] | composite z-score [12] | composite z-score [13] | composite z-score [14] | z-score [15] | composite z-score (Lefty1) | composite z-score [16] | z-score [17] |
| --- | --- | --- | --- | --- | --- | --- | --- | --- | --- | --- | --- | --- | --- | --- | --- | --- | --- | --- | --- | --- |
| CN(C)CCCNC(=O)[C@@]1(c2ccc([N+](=O)[O-])cc2)CC(=O)N(CC23CC4CC(CC(C4)C2)C3)[C@@H]1c1ccc(CO)cc1 | 0.0561 | -0.137 (inactive) | 0.683 | 0.094 | 0.49 | 3.43 | 0.82 | 1.3 | 1.07 | 1.15 | 1.03 | 1.19 | 0.703 | 0.807 | 1.28 | 0.844 | 0.742 | 0.99 | 0.955 | 0.292 (inactive) |
| CCCC=C(CCC)[C@@H](NP(=O)(c1ccccc1)c1ccccc1)c1ccc(C(F)(F)F)cc1 | 0.179 | -0.349 (inactive) | 0.26 | 0.0684 | -0.0457 | 0.442 | 0.207 | 1.14 | -0.13 | -0.482 | 0.74 | 0.811 | 0.666 | 0.47 | -0.683 | -0.265 | 0.365 | 0.57 | 0.255 | 2.55 (inactive) |
| CCCCN1CC=CC23O[C@@H]4/C=C\CCC(C)OC(=O)C4[C@H]2C(=O)N(CCCCCCO)[C@@H]3C1=O (stereo not given in full) | 0.5 | -0.59 (inactive) | -0.307 | -0.228 | 0.86 | 0.177 | 0.54 | -0.168 | -0.361 | -0.34 | 0.539 | 0.0554 | -0.266 | -1.22 | -0.454 | -0.668 | 0.376 | -0.74 | -0.465 | -0.393 (inactive) |
| COCCOC(=O)N1C(=O)[C@@]2(c3cc(C#CC4(O)CCCCCC4)ccc31)[C@H](C(N)=O)[C@H]1C(=O)O[C@H](c3ccccc3)[C@H](c3ccccc3)N1[C@@H]2c1ccc(O)cc1 | 0.21 | -0.014 (inactive) | 0.676 | -0.0349 | 0.181 | 1.27 | 0.298 | 1.12 | 0.47 | 0.866 | 1.28 | 1.17 | 0.124 | 0.329 | 1.32 | 0.869 | -0.317 | 0.754 | 0.547 | -1.4 (inactive) |
| COCC(=C=CC[C@H](O)c1cccc(OCCO)c1)C[C@H](O)c1ccccn1 | 0.0722 | -0.0402 (inactive) | -0.004 | -0.145 | 0.778 | 3.79 | 0.369 | 0.52 | -0.0575 | 0.102 | 0.344 | 0.273 | -0.296 | 0.521 | 1.37 | 0.89 | 1.07 | 1.37 | 0.613 | -0.266 (inactive) |
| COC(=O)[C@@]1(Cc2ccc(OC)cc2)[C@H]2c3cc(C(=O)N(C)C)n(Cc4nc5ccccc5[nH]4)c3C[C@H]2CN1C(=O)c1ccccc1 | 0.997 | -0.119 (inactive) | 0.515 | -0.112 | 0.781 | 2.27 | -0.0637 | 1.32 | -0.54 | 1.19 | 1.39 | 1.26 | 1.34 | 0.991 | 0.907 | -0.295 | 1.95 | -0.117 | 1.35 | 2.41 (inactive) |
| COC(=O)[C@@]1(Cc2ccc(OC)cc2)[C@H]2c3cc(C(=O)N(C)C)n(CCc4c[nH]c5ccc(O)cc45)c3C[C@H]2CN1C(=O)c1ccccc1 | 0.932 | 0.258 (inactive) | 0.403 | 0.357 | 0.745 | 2.88 | 1.27 | 1.34 | 0.121 | 1.17 | 0.548 | 1.21 | 1.36 | 0.979 | 1.01 | -0.218 | 0.74 | -0.737 | 1.28 | 1.18 (inactive) |
| C=CC[C@]1(C(=O)N(C)C)N=C(c2ccc(OCCCO)cc2)O[C@H]1c1ccccc1N=[N+]=[N-] | 1.07 | 0.298 (inactive) | 0.266 | 0.0805 | 0.489 | 2.81 | 0.55 | 1.3 | -0.811 | 0.877 | 2.04 | 1.22 | 0.264 | 1.02 | 0.899 | -0.267 | 1.08 | -0.0297 | 1.25 | -9.41 (active) |
| O=C(CCCCCCC(=O)Nc1ccccc1)N/N=C/c1ccccc1 | -0.4 | 0.0068 (inactive) | -0.154 | -0.144 | -0.251 | -0.591 | 0.212 | -0.731 | 0.358 | -0.434 | 0.602 | -0.581 | -0.266 | -0.876 | -0.083 | 0.323 | -0.123 | -0.251 | -0.552 | -0.83 (inactive) |
| CCOC(=CC(=O)OC)CC(O)c1cccc(Cl)c1 (stereo not given) | 0.451 | -0.114 (inactive) | -0.17 | -0.176 | 0.606 | 1.47 | 0.49 | 0.505 | -1.42 | 0.0032 | 1.83 | 1.15 | 0.702 | -0.76 | -0.23 | -0.745 | 1.32 | -0.417 | 1.22 | -0.135 (inactive) |
| CCOC(=O)C[C@H]1[C@H](OC(=O)c2ccc(-c3ccccc3)cc2)[C@@H](NC(=O)c2ccc3ccccc3c2)c2cc(OCCCO)ccc2N1C(=O)c1ccc2ccccc2n1 | 0.587 | 0.152 (inactive) | 0.178 | 0.0278 | 0.137 | 1.06 | -0.0403 | 1.04 | -0.0835 | 0.954 | 0.558 | 0.921 | -0.152 | 0.735 | 0.458 | -0.141 | 0.329 | 0.367 | 0.209 | -0.704 (inactive) |
